# Screening data as filed in PubChem.
# The list is not random: actives were taken first. Their share in the collection is about 4.8%.
# SMARCA2 act = activators of SMARCA2 function; MG213 cells, MMTV-luciferase reporter, dexamethasone, overnight; activation, % at 9.1 µM; 370,000 tested, 1% active; AID 652017; in the data active = activation above about 7.8%;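 also: 0% = vehicle wells and 100% = reference activator wells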
# DAX1 inh-1 = DAX1 (NR0B1) inhibition, primary screen | HEK293T StAR-luciferase reporter, SF-1/DAX-1 repression relief | inhibition, % at 6.8 µM | 370,000 tested, 1.1% active | AID 652010;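 active = inhibition above the mean over all tested compounds plus 3 SD, cut at about 3.6% in these data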;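 also: 0% = DAX-1 cells with DMSO and 100% = cells lacking DAX-1 with DMSO; higher inhibition means more luminescence from relief of DAX-1 repression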
# DAX1 inh-2 = NR0B1 (DAX1) inhibition; P51843; HEK293 Gal4-DAX1 luciferase reporter, luminescence; inhibition, % at 6.75 µM; 340,000 tested, 0.99% active; AID 504766;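 active = inhibition above the mean over all tested compounds plus 3 SD, cut at about 4.2% in these data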;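 also: 0% = DAX1-transfected cells with DMSO and 100% = empty-vector control cells with DMSO; inhibition shows as a rise in luminescence from relieved DAX1 repression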
# Target sequence (P51843 207-470 limits assumed): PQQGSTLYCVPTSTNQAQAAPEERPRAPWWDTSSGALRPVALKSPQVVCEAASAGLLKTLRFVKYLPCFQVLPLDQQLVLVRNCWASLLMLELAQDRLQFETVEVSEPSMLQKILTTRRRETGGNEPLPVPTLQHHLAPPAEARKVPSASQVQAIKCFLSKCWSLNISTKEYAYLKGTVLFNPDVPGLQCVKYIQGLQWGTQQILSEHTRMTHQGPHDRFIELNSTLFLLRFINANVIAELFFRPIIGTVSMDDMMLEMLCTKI
# ssDAF12 agonist = activators of S. stercoralis DAF-12 nuclear receptor. HEK293 ssDAF-12/GRIP1 lit1-tk-luc reporter, luminescence; % of 3 µM dafachronic acid response. activation, % at 6.8 µM. 370,000 tested, 1% active. AID 652126;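 active = activation above the mean over all tested compounds plus 3 SD, cut at about 0.9% in these data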;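 also: 0% = DMSO-only wells and 100% = 3 µM delta7-dafachronic acid wells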
# hgDAF12 agonist = activates the H. glycines DAF-12 receptor ligand-binding domain | HEK293 GAL4-hgDAF12 UAS-luciferase reporter, agonist luminescence; normalized to butyrate control | activation, % at 6.8 µM | 370,000 tested, 1.8% active;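 active = activation above a cutoff set at the mean of all screened compounds plus 3 SD, cut at about 10% in these data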;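 also: 0% = DMSO wells and 100% = sodium butyrate wells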
# hcDAF-12 act = activates DAF-12 receptor from parasite H. contortus; HEK293 hcDAF-12 lit1-tk-luc reporter, luminescence; 0% DMSO, 100% Δ7-dafachronic acid; activation, % at 6.8 µM; 370,000 tested, 1.4% active; AID 652067;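 active = activation above the mean of all tested compounds plus 3 SD, cut at about 5.5% in these data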;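 also: 100% = response to 3 µM Δ7-dafachronic acid high control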
# SMARCA2 act conf = SMARCA2 activation, confirmation screen. shares compounds with SMARCA2 act. MG213 cells, MMTV-luciferase with dexamethasone, luminescence, overnight; MG213 cells expressing E1A, Rb sequestered; DMSO wells 0%, reference activator 100%. 3,500 tested, 30% active. activation, % at 9.1 µM;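 active = activation above its plate's cutoff, the mean activation of tested wells plus 3 SD, cut at about 7.9% in these data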
# GAL4-VP16 Luc = activates GAL4-VP16 luciferase, flagging SMARCA2 activator hits; HEK293 GAL4-VP16 pG5luc reporter, luciferase luminescence; scaled: DMSO wells 0%, SAHA wells 100%; 3,500 tested, 41% active; shares compounds with SMARCA2 act; activation, % at 9.1 µM;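 active = activation above the solvent-only control well mean plus 3 SD, averaged across control plates, cut at about 5.2% in these data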
# * = called active by the depositor; · = not tested or not shown.
SMILES,SMARCA2 act,DAX1 inh-1,DAX1 inh-2,ssDAF12 agonist,hgDAF12 agonist,hcDAF-12 act,SMARCA2 act conf,GAL4-VP16 Luc
O=C(Nc1ccc(S(=O)(=O)Nc2ccc(Cl)cc2)cc1)C1CCCO1 (configuration not stated),-1,-2,-2,-2,-5,-2,·,·
CC(=O)c1ccc(NC(=O)c2cc(Cl)sc2Cl)cc1,9.3*,3,1,1.4*,12*,4,6,7.5*
CCOc1ccc(-c2ccc(SCc3ccccn3)nn2)cc1,0,1,0,-2,10,4,·,·
COCC#Cc1ccc(CC[C@H]2O[C@H]3CC[C@@H](CO)O[C@H]3C[C@H]2n2cc(C3CC3)nn2)cc1,3,0,·,-1,0,-2,·,·
Cn1c(Cc2cccs2)nnc1SCC(=O)Nc1ccc2cn[nH]c2c1,-6,-3,·,-1,3,-2,·,·
O=C(NC1CC1)c1cccc(NC(=O)C2CCCCC2)c1,8.1*,3,0,0,4,0,0,1
COc1ccc([C@H](C#Cc2ccccc2)CC(=O)O)cc1OC1CCCC1,-1,0,·,-1,-2,-1,·,·
CCOC(=O)/C(C#N)=C/c1c(N2CCN(c3ccccc3)CC2)nc2ccccn2c1=O,9.9*,2,0,0,10,3,7,4
COCCN1CCCc2nc(-c3ccc(Br)cc3)ccc21,11*,4.0*,·,0,11*,1,7,7.8*
COc1ccc(-c2cnc3c(NC=O)cc(-c4ccc(F)cc4)cn23)cc1OC,15*,2,·,-1,-3,-2,14*,6.3*
COc1ccc(S(=O)(=O)N2Cc3ccccc3CC2C(=O)Nc2nccs2)cc1 (configuration not stated),9.8*,1,2,0,10,3,4,3
O=C(N/N=C/c1ccccn1)c1cccc([N+](=O)[O-])c1,11*,0,0,-2,3,0,2,4
COc1cccc(-n2c(CN3CCN(Cc4ccccc4)CC3)nc3ccc([N+](=O)[O-])cc3c2=O)c1,12*,-2,·,-1,-2,-1,5,1
CCc1ccc(C(=O)COC(=O)c2cccs2)cc1,6,2,0,-1,10,0,·,·
Cc1ccc(SCC(=O)NNC(=O)c2ccccc2)cc1C,9.6*,0,0,0,0,-1,-4,-2
CC(=O)c1cccc(NC(=O)c2cnn3c(C)cc(C)nc23)c1,·,·,·,-2,6,-3,·,·
CCc1ccc(-c2ccc(SCC(=O)NC3CCCC3)nn2)cc1,-4,3,3,0,6,0,·,·
Cc1ccc(S(=O)(=O)Nc2nc3ccccc3nc2NCc2ccco2)cc1,8.7*,3,1,1.4*,6,6,22*,19*
CCOc1ccc(C=Nn2c(-c3cccc(OC(C)C)c3)n[nH]c2=S)cc1,-3,1,·,-2,0,0,·,·
Cc1cc2nc(-c3cccnc3SCC(=O)NC(C)C)[nH]c2cc1C,11*,4.1*,1,0,10,4,8.4*,8.9*
O=C(Nc1ccccc1C(=O)Nc1ccc(Br)cn1)c1ccccc1Cl,-3,-1,-1,-2,1,-2,·,·
COC(=O)[C@]12C[C@H](CC(=O)NCc3cccc4ccccc34)C(=O)N(CCc3ccc(OC)c(OC)c3)C1=C[C@H](C(C)(C)C)O[C@@H]2C,1,0,·,-2,-1,-2,·,·
Cc1ccc(OCCCCCCN2CCNCC2)c(Br)c1,11*,0,4.7*,-1,4,5.9*,2,9.7*
O=C(Nc1ccc(-c2nc3cccnc3s2)cc1)C1CCCO1 (configuration not stated),1,2,-4,0,6,1,·,·
